Screening results (PubChem)
Compounds with a hit are over-represented: about 2.1% of the library has one in this group of screens.
ABCB6 inh MLPCN – blocks the human ABCB6 transporter; AID 602162; Q9NP58; K562-ABCB6 porphyrin accumulation, flow cytometry, 1 h; stronger effect = lower value; actives 0.19% (n = 360,000); fluorescence ratio to DMSO, % at 10 µM;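 active = fluorescence ratio to DMSO below 75%, the collection mean minus 3 SD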;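 note: signal is porphyrin accumulated inside mitochondria; lower ratio means ABCB6 inhibition with less porphyrin fluorescence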
Target sequence (Q9NP58 whole entry, looked up): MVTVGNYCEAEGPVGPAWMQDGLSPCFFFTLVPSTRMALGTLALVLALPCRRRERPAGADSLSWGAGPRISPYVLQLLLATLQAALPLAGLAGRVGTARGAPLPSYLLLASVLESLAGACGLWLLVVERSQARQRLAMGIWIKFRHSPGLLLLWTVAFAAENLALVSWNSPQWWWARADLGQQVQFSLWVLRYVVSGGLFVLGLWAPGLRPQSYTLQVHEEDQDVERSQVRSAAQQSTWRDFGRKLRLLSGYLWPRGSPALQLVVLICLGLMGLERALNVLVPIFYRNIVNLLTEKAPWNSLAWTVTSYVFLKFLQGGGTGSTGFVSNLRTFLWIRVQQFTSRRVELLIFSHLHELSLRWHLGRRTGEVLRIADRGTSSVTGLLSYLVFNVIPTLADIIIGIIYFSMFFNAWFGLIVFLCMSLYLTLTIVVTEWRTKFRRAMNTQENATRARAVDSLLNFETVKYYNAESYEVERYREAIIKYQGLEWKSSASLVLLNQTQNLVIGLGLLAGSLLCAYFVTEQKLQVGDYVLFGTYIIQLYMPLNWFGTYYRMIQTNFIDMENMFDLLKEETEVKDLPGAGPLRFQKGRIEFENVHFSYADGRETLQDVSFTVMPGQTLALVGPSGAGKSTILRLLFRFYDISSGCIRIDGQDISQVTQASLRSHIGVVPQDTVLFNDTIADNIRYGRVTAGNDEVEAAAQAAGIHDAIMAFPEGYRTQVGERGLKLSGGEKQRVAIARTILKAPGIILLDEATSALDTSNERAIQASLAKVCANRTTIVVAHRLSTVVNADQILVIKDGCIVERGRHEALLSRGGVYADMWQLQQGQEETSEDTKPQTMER
MsrA act – activators of bovine methionine sulfoxide reductase A; actives 0.3% (n = 360,000); purified bovine MsrA, absorbance read-out; AID 602163; activation, % at 10.6 µM; in the data active = activation above about 7.5%
SMARCA2 act – SMARCA2 function activation, primary screen; MG213 cells, MMTV-luciferase reporter, dexamethasone, overnight; activation, % at 9.1 µM; actives 1% (n = 370,000); in the data active = activation above about 7.8%
MsrA inh – bovine MsrA inhibition; inhibition, % at 15.5 µM; purified bovine MsrA, absorbance read-out; actives 0.75% (n = 360,000); AID 651718; in the data active = inhibition above about 4.5%
SMARCA2 conf – SMARCA2 activation, confirmation screen | MG213 cells, MMTV-luciferase with dexamethasone, luminescence, overnight; MG213 cells expressing E1A, Rb sequestered; DMSO wells 0%, reference activator 100% | AID 652260 | activation, % at 9.1 µM | shares compounds with SMARCA2 act | actives 30% (n = 3,500);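 active = activation above its plate's cutoff, the mean activation of tested wells plus 3 SD, cut at about 7.9% in these data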
VP16 Luc act – GAL4-VP16 reporter activation counter-screen. shares compounds with SMARCA2 act. HEK293 GAL4-VP16 pG5luc reporter, luciferase luminescence; scaled: DMSO wells 0%, SAHA wells 100%. activation, % at 9.1 µM. actives 41% (n = 3,500). AID 686939;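 active = activation above the solvent-only control well mean plus 3 SD, averaged across control plates, cut at about 5.2% in these data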
Of the large screens only hits and unclear results are named; the others gave an inactive call (follow-up assays come after a bar, where shown).

C/C(CC(=O)Nc1ccc(F)cc1)=N\NC(=O)c1ccccn1	SMARCA2 act 9.2 | SMARCA2 conf inactive | VP16 Luc act inactive
CCOc1ccccc1NC(=O)NNC(=O)CCn1nc(C)c([N+](=O)[O-])c1C	none (no result: ABCB6 inh MLPCN, MsrA act, MsrA inh)
O=C1c2cccc3c2C2(O)c4c1cccc4C(=O)c1cccc(c12)C3=O	SMARCA2 act 8.1 | SMARCA2 conf inactive | VP16 Luc act inactive
COC(=O)CCC(=O)N1CCC(Oc2cccc(C(=O)NCc3ccccn3)c2)CC1	SMARCA2 act 8.3 | SMARCA2 conf inactive | VP16 Luc act inactive
CN(C)c1ccc(/C=N/NC(=O)c2ccccn2)cc1	SMARCA2 act 8.0 | SMARCA2 conf inactive | VP16 Luc act 7.5
Cc1nc2ccccc2c(=O)n1NC(=O)c1ccc(C(C)(C)C)cc1	none
CCOC(=O)Cn1cc(CN2CCS(=O)(=O)N(Cc3ccc(F)cc3)C(C(=O)OC)C2)nn1 (stereo not drawn)	SMARCA2 act 8.5 (no result: ABCB6 inh MLPCN, MsrA act, MsrA inh) | SMARCA2 conf inactive | VP16 Luc act inactive
Cc1nn(Cc2c(F)c(F)c(F)c(F)c2F)c(C)c1NC(=O)c1cccc(COc2ccccc2Cl)c1	SMARCA2 act 13.1 | SMARCA2 conf inactive | VP16 Luc act 13.2
COC(=O)c1ccc2[nH]c(C(C)(C)O)c(C)c2c1	SMARCA2 act 8.2 | SMARCA2 conf inactive | VP16 Luc act inactive
COC(=O)C1CN(C2CC2)CCS(=O)(=O)N1Cc1cn(Cc2ccc(C)cc2)nn1 (stereo not drawn)	none (no result: ABCB6 inh MLPCN, MsrA act, MsrA inh)
CC(C)(C)Cc1c(-c2ccco2)nc2ccc(Cl)cn12	SMARCA2 act 13 | SMARCA2 conf inactive | VP16 Luc act inactive
Cc1cc(-c2nnc(-c3cccc(C(F)(F)F)c3)o2)no1	none
COC(=O)Nc1ccc2ncn(C)c(=O)c2c1	SMARCA2 act 9.9 | SMARCA2 conf inactive | VP16 Luc act inactive
Cc1ccc(NC(=O)CN2C(=O)NC(C)(C3CC3)C2=O)c(C)c1 (stereo not drawn)	none
COCCCN1C(=O)[C@H](CC(=O)NCc2ccccc2)[C@]2(C(=O)OC)CCCCC=C12	none (no result: ABCB6 inh MLPCN, MsrA act, MsrA inh)
CCN(CC)C(=O)C1=C(C)N(Cc2ccc(F)cc2)C(=O)C(CC(=O)NCc2ccco2)C1 (stereo not drawn)	SMARCA2 act 8.4 | SMARCA2 conf inactive | VP16 Luc act inactive
COC(=O)C1CCN(C(=O)c2oc3c(Cl)cc(C)cc3c2C)CC1	SMARCA2 act 9.1 | SMARCA2 conf inactive | VP16 Luc act 11
O=c1oc(-c2ccccc2)nc2c1C1(CCCCC1)Cc1ccccc1-2	none
Cc1ccc(/C=N/NC(=O)c2ccccn2)o1	SMARCA2 act 11 | SMARCA2 conf inactive | VP16 Luc act inactive
CC1CCCCC1N(C(=O)c1cc(C2CC2)on1)C1CCCCCC1 (stereo not drawn)	none (no result: ABCB6 inh MLPCN, MsrA act, MsrA inh)
O=C(Cn1sc2ccccc2c1=O)Nc1ccc(F)cc1	SMARCA2 act 9.2 | SMARCA2 conf 10.7 | VP16 Luc act inactive
Cn1ccc(C(=O)N/N=C/c2ccccc2[N+](=O)[O-])n1	SMARCA2 act 8.2 | SMARCA2 conf inactive | VP16 Luc act inactive
O=C1NCCCC1C(=O)N/N=C/c1ccccc1 (stereo not drawn)	SMARCA2 act 8.8 | SMARCA2 conf inactive | VP16 Luc act inactive
O=S(=O)([N-]c1nc2ccccc2nc1-n1cc[n+](Cc2ccccc2)c1)c1ccc(Br)cc1	SMARCA2 act 10.6 | SMARCA2 conf inactive | VP16 Luc act inactive
C/C(=N\NC(=O)c1ccc(F)cc1)c1ccccn1	SMARCA2 act 9.6 | SMARCA2 conf inactive | VP16 Luc act inactive
CCc1ccc(NC(=O)C(=O)NCC2CCCO2)cc1 (stereo not drawn)	SMARCA2 act 10.9 | SMARCA2 conf inactive | VP16 Luc act 16.1
C[C@H](NC(=O)Nc1ccccc1F)C(=O)O	none
COCCCNC(=O)C[C@H]1C[C@@]2(C(=O)OC)C(=C[C@H](COCc3ccccc3)O[C@@H]2C)N(Cc2ccccc2)C1=O	none (no result: ABCB6 inh MLPCN, MsrA act, MsrA inh)
Cc1ccc(C(=O)NC2=NCCS2)cc1	SMARCA2 act 8.8 (no result: ABCB6 inh MLPCN, MsrA act) | SMARCA2 conf inactive | VP16 Luc act 13.4
CN(CC(=O)NCc1ccncc1)S(=O)(=O)c1ccc(F)cc1	SMARCA2 act 8.3 | SMARCA2 conf inactive | VP16 Luc act inactive
Cc1ccc(-c2cc(C(=O)NCc3cnn(C)c3)c3cc(Br)ccc3n2)cc1	SMARCA2 act 11.9 | SMARCA2 conf inactive | VP16 Luc act 6.6
Nc1nc(Cl)cc(Nc2ccccc2Cl)n1	SMARCA2 act 9.5 | SMARCA2 conf inactive | VP16 Luc act inactive
N#C/C(=C\c1c[nH]c2ccccc12)C(=O)NC1CC1	SMARCA2 act 10.5 | SMARCA2 conf 11.3 | VP16 Luc act 10.9
COc1ccc(C2=Nn3c(nnc3-c3ccccc3OC)SC2)cc1OC	SMARCA2 act 15.5 | SMARCA2 conf 15.9 | VP16 Luc act 12.1
Cc1cc(NC(=O)CSc2nnc(-c3ccc(O)cc3)o2)no1	none
O=C1c2cccc(NCCCNCCO)c2C(=O)c2cccc(NCCCNCCO)c21	SMARCA2 act 28.4 | SMARCA2 conf inactive | VP16 Luc act inactive
Cc1ccc(CN2CCC2(C)C(=O)NC2CCc3ccccc32)cc1 (stereo not drawn)	none
Nc1ccccc1C(=O)NN=Cc1cccc([N+](=O)[O-])c1	SMARCA2 act 9.1 | SMARCA2 conf 15 | VP16 Luc act inactive
Cn1ccnc1SCC(=O)c1ccc(OC(F)F)cc1	none
Cc1ccc(CC(=O)O/N=C(\N)c2ccccn2)cc1	SMARCA2 act 8.9 | SMARCA2 conf 9.7 | VP16 Luc act 8.4
Cc1cc2nc(-c3ccc(SCC(=O)N4CCN(C(=O)c5ccco5)CC4)nc3)[nH]c2cc1C	SMARCA2 act 10.2 | SMARCA2 conf 9.2 | VP16 Luc act 8.8
COc1ccc(Cn2cc(CN3[C@H](CC(C)C)COc4cc(Br)ccc4S3(=O)=O)nn2)cc1	none (no result: ABCB6 inh MLPCN, MsrA act, MsrA inh)
O=C(OC12CCCN(C1)/C(=C/c1ccncc1)C2)C1CCCCC1 (stereo not drawn)	none (no result: ABCB6 inh MLPCN, MsrA act, MsrA inh)
Cc1ccccc1Nc1nc(-c2cccnc2)nc2ccccc12	none
CCOc1ccc(CCNC(=O)c2cc3sccc3n2CC)cc1OC	none (no result: ABCB6 inh MLPCN, MsrA act, MsrA inh)
O=C(Nc1ccsc1C(=O)O)c1ccc(Cl)cc1	SMARCA2 act 8.7 | SMARCA2 conf 10.1 | VP16 Luc act 8.7
Cc1nc2sc(C(=O)NC3CC3)c(N)c2c(C)c1Cl	none (no result: ABCB6 inh MLPCN, MsrA act, MsrA inh)
O=C(CSc1nnc(-c2ccccc2)n1-c1ccc(Cl)cc1)NN=Cc1c[nH]c2ccccc12	none (no result: ABCB6 inh MLPCN, MsrA act, MsrA inh)
CCOc1ccc(NC(=O)CSc2nccn2C)cc1	SMARCA2 act 8.8 | SMARCA2 conf inactive | VP16 Luc act inactive
O=C(Nc1ccc(C(=O)O)cc1)/C(=C\c1ccccc1)NC(=O)c1ccco1	none
COc1cc(/C=N/N2C(C)CCCC2C)cc(Br)c1O (stereo not drawn)	none
CC(=O)OCC(=O)C1(O)CCC2C3CCC4CC(O)CCC4(C)C3C(=O)CC21C (stereo not drawn)	none
C=CCNC(=O)N1CCC(c2nc3ccc(Cl)cc3[nH]2)CC1	SMARCA2 act 9.7 (no result: ABCB6 inh MLPCN, MsrA act, MsrA inh) | SMARCA2 conf inactive | VP16 Luc act inactive
C[C@]1(C(=O)NCCCNc2ncc(C(F)(F)F)cc2Cl)C=C[C@@H](Cc2ccccc2)N1C(=O)c1ccccc1	none (no result: SMARCA2 act, MsrA inh)
CCc1ccc(S(=O)(=O)NCCc2cn3ccc(C)cc3n2)s1	none
CSc1ccc(CN2C(=O)C(C)Oc3c(C(C)=O)cccc32)cc1 (stereo not drawn)	none
